Only some compounds are listed: those with a hit (about 19% of all), similar ones and a draw of the others.
MCF10A rerep: inducers of DNA re-replication in MCF 10A breast cells. MCF 10A DNA re-replication, Hoechst nuclear intensity, 48 h. Potency, µM (highest dose often 46.1 µM), without a hit: top-dose activity, positive = re-replication, hits mostly activators. 350,000 compounds, 2.9% hits. AID 624296; also: potency is read from the fitted curve at half-maximal effect; % of control where 0% means no effect; nearly all actives have a fitted effect of over 50% in size
DT40 TDP1 no CPT: qHTS for Inhibitors of human tyrosyl-DNA phosphodiesterase 1 (TDP1): qHTS in cells in absence of CPT; DT40 Tdp1-/- hTDP1 cells, no CPT, ATP luminescence, 48 h; Potency, µM (highest dose often 46.2 µM), for the others: at the highest dose activity change, negative = growth inhibition, actives largely listed as inhibitors; 420,000 compounds, 15% hits; AID 686978, 2013; also: potency is read from the fitted curve at half-maximal effect; % is scaled to controls: 0 for no effect and ±100 for the full control effect; nearly all actives have a fitted effect of over 55% in size
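Chicken DT40 Tdp1-/- cells stably complemented with human TDP1 were seeded at 400 cells/well with DMSO in place of 20 nM camptothecin. After compound pinning, cells grew at least 48 hr at 37 °C; viability read by CellTiter-Glo luminescence.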
Chronic BCR inh: inhibitors of chronic active B-cell receptor signaling; 340,000 compounds, 0.05% hits; ABC-DLBCL IkBa-CBG/CBR reporter, luminescence ratio, 4 h; AID 493014; Potency, µM (top dose mostly 46.1 µM), inactives show top-dose activity change, negative = inhibition, hits mostly inhibitors; active = well fitted inhibition curve with a large enough effect in the signal ratio, with a control signal flat, not every such curve was filed as active; inconclusive = small, poorly fitted or top-dose-only effect, or effect the other way, or a change in a side signal; the % refers to the signal ratio;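 also: potency is read from the fitted curve at half-maximal effect; plate controls were basal doxycycline-induced cells for no effect and cells given 10 µM MG132 for full effect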
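TMD8 ABC-DLBCL cells carrying doxycycline-inducible green luciferase fused to IkappaBalpha plus unfused red luciferase were exposed to compounds (up to 46 uM) for 4 hrs at 37C. Activity came from the overlap-corrected green/red luminescence ratio.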
TDP1 cell CPT: growth inhibition of DT40 Tdp1-/-;hTDP1 cells with camptothecin (screen for TDP1 inhibitors); chicken DT40 Tdp1-/-;hTDP1 cells + 20 nM CPT, ATP luminescence, 48 h; Potency, µM (doses to about 46.2 µM), for the others: at the top dose activity change, negative = growth inhibition, actives largely listed as inhibitors; 420,000 compounds, 12% hits; also: potency is read from the fitted curve at half-maximal effect; % is scaled to controls: 0 for no effect and ±100 for the full control effect; nearly all actives have a fitted effect of over 55% in size
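Chicken DT40 Tdp1-/- cells complemented with human TDP1, 400 cells/well, exposed to compounds plus 20 nM camptothecin for at least 48 h at 37 C; viability read as ATP content by CellTiter-Glo luminescence.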
IL1B secr inh: inflammasome signaling inhibition, IL-1 beta readout; THP-1 LPS/ATP IL-1B secretion, AlphaLISA, 16 h; active compounds read low; activity change, % at 57.5 µM; 360,000 compounds, 4.7% hits; AID 743279; in the data active = activity change below about -50%; inconclusive = mostly about -30% to -49%; also: % is scaled to controls: 0 for no effect and ±100 for the full control effect
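Secreted IL-1B measured by AlphaLISA bead assay after 16 h compound exposure of THP-1 cells; compounds (final up to 57.5 uM) added 1 h before LPS (250 ng/mL) and ATP (1.25 mM) stimulation; lower signal means less secretion.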
SW480 rereplic: induces DNA re-replication in SW480 colon adenocarcinoma cells | SW480 DNA re-replication, Hoechst DNA content imaging, 48 h | Potency, µM (doses to about 46.1 µM), without a hit: at the highest dose re-replication activation, most hits filed as activators | 340,000 compounds, 1.8% hits | AID 624297; also: potency is read from the fitted curve at half-maximal effect; % of control where 0% means no effect; nearly all actives have a fitted effect of over 55% in size
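DNA re-replication was detected as more nuclei of elevated Hoechst intensity after 48 hr exposure to compound (23 nL pinned per well of 250 cells).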
An asterisk follows results filed as active; ? = inconclusive; · = no result given; [ ] = another dose, or the depositor's remark. Unless noted, calls follow the shape of the dose curve; as a rule, active = well fitted curve in the direction sought with a large enough effect; inconclusive = small, poorly fitted or top-dose-only effect, or another doubt; inactive = no such curve, though single readings can be large; an effect the other way counts as inactive or inconclusive.

SMILES | MCF10A rerep | DT40 TDP1 no CPT | Chronic BCR inh | TDP1 cell CPT | IL1B secr inh | SW480 rereplic
COc1ccc2sc(-c3ccc(S(C)(=O)=O)cc3)c(C(=O)NCCc3c[nH]c4ccccc34)c2c1 | ? | 16µM* | -2% | 21µM* | 13 | 15%
O=C(CSc1nnc(COc2cccc3cccnc23)o1)N1CCc2ccccc21 | 1% | 2.3µM* | -1% | 2.1µM* | 20 | -2%
CCOc1nc(C#N)nc(N2CCOCC2)n1 | · | 11µM* | · | ? | · | ·
COc1ccccc1N(C)S(=O)(=O)c1ccc(C)c(C(=O)Nc2nccs2)c1 | 2% | ? | ? | -5% | -11 | -1%
O=C(COC(=O)c1ccccc1OCCOc1ccccc1)Nc1ccc(Br)cc1 | · | -1% | · | -6% | · | ·
C=CCNC(=S)NNc1nc2c(c(=O)[nH]1)C1(CCCCC1)Cc1ccccc1-2 | 23µM* | 7% | ? | ? | -3 | ?
O=C(Nc1cc(Cl)cc(Cl)c1)c1ccc(F)c(S(=O)(=O)N2CCCCCC2)c1 | · | 10µM* | ? | 5.2µM* | · | ·
CCc1ccc(NC(=O)C2CCCN(S(=O)(=O)c3cccnc3)C2)cc1 (stereo not drawn) | ? | ? | ? | ? | -3 | ?
Cc1cccc(NC(=O)CCNS(=O)(=O)c2cc(Br)cnc2N)c1C | -2% | -2% | 4% | -8% | -8 | 29%
CCn1c(SCC(=O)N2CCCC2)nc2c(c1=O)SC(C)C2 (stereo not drawn) | 1% | -19% | 8% | 1% | 6 | -6%
O=C(C[C@@H]1C=C[C@H](NS(=O)(=O)c2ccccc2F)[C@@H](CO)O1)NCCCN1CCOCC1 | · | 6% | · | -6% | 25 | ·
Cc1ccc2c(c1)nnn2C1CCN(C(=O)Nc2ccccc2C)CC1 | -2% | 5% | -10% | 0% | -57* | -30%
Cc1ccc(Nc2ccc([N+](=O)[O-])cn2)cc1Cl | 12% | ? | ? | ? | ? | -4%
COc1cccc(/C=N/NC(=O)CN(C)S(=O)(=O)c2ccccc2)c1OC | 3% | -19% | -8% | -21% | 0 | -1%
CC(C)NC(=O)c1ccc(Cn2c(SCc3ccc(F)cc3)nc3cccnc32)cc1 | · | -29% | · | -29% | · | ·
O=C(/C=C/c1ccc(N2CCC(c3ccccc3)=N2)cc1)c1ccccc1 | 6.5µM* | -28% | 0% | ? | -94* | ?
O=C(O)c1cccnc1SC1CC(=O)N(CCc2ccccc2)C1=O (stereo not drawn) | -4% | -1% | -5% | -10% | 5 | -5%
CCCN1CCN(C(=O)C(C)n2nc(C)c3sc4ccccc4c3c2=O)CC1 (stereo not drawn) | -7% | 18µM* | -1% | ? | -8 | -3%
Cc1ccc(NC(=O)CN2C(=O)CC(c3ccc(C)c(C)c3)=Nc3ccccc32)cc1 | · | 18µM* | · | 21µM* | · | ·
CCOc1ccc(C(=O)NCC(c2ccc3c(c2)OCO3)N2CCN(c3ccccc3F)CC2)cc1 (stereo not drawn) | · | 21µM* | · | 16µM* | · | ·
Cc1ccc2nc(-c3c[nH]c4ccccc34)c(Nc3ccccc3C)n2c1 | · | 3.3µM* | · | 16µM* | · | ·
CN(C)CCOc1ccc2ccccc2c1 | 2% | -17% | ? | -10% | 3 | 1%
O=c1c2ccccc2[nH]c(=S)n1CCCN1CCN(c2ccccc2F)CC1 | ? | ? | 5% | 2.9µM* | -19 | ?
CC1=CC[C@@]2(CO)COC(c3ccccc3O)C1C2 (stereo partly drawn) | · | 9%[9.04 µM] | · | 6%[9.04 µM] | · | ·
O=C(NCC(c1ccc2c(c1)OCO2)N1CCOCC1)c1ccccc1 (stereo not drawn) | · | ? | · | -23% | · | ·
CNc1cc(C)nc(-n2nc(C)cc2C)n1 | -3% | 5.2µM* | -20% | 5.8µM* | 0 | 1%

High-throughput results deposited in PubChem by National Center for Advancing Translational Sciences (NCATS).
